In PubChem BioAssay (EPA / NIEHS):
Results filed as inconclusive are left out. The source made the active and inactive calls. Rule for the calls: active = hit-call score of the fitted dose curve at least 0.9, where 1 is the maximum; inconclusive = response in the unintended direction; inactive = score below 0.9.

Each molecule was assayed against human Peroxisome Proliferator-activated Receptor alpha (PPARa), PPARA (gene 5465) (UniProt Q07869) (assay: ATG_PPARa_TRANS: Attagene TRANS-FACTORIAL HepG2 Assay for human Peroxisome Proliferator-activated Receptor alpha (PPARa) (AID 2283001);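 for AC50: potency for gain of reporter signal over DMSO so agonist or activator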).
Sequence of human Peroxisome Proliferator-activated Receptor alpha (PPARa), PPARA (gene 5465) (Q07869 whole entry, looked up): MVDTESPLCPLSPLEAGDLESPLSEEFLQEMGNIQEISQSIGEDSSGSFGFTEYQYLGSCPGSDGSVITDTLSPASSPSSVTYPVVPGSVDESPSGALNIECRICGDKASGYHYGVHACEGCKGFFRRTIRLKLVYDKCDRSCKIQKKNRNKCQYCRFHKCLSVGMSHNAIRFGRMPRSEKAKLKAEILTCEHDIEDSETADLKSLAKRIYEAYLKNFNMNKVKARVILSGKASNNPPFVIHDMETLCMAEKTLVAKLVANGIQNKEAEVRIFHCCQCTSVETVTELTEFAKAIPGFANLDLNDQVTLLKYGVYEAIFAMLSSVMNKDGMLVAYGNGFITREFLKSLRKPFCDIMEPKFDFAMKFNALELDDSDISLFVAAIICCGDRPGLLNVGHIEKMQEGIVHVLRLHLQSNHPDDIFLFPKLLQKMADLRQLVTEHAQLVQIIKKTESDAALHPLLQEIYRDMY
How it was run: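 HepG2, transient MRTU transfection, 24 h treatment. RT-PCR → FAM labelling → capillary electrophoresis. Fit vs DMSO, positive direction.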
With `N#CCCNCCC#N` the outcome was “inactive”.
`C=CC(O)CCCCC` (centres undefined) was tested, and the outcome was “inactive”.
In the case of `COc1cc(OC)c2ccc(=O)oc2c1`, the outcome is reported as “inactive”.
With `O=C(O)c1cc2ccccc2cc1O` the outcome was “inactive”.
In the case of `CCCCCCCCCO`, the outcome is reported as “inactive”.
`O=C(C=Cc1ccccc1)OCCCc1ccccc1` was tested, and the outcome was “inactive”.
In the case of `C=CC(C)(CCC=C(C)C)OC(=O)CC` (centres undefined), the outcome is reported as “inactive”.
With `COc1ccc(C(C)=O)cc1` the outcome was “inactive”.
For `CCc1cccc(O)c1`, the outcome was “inactive”.
For `N=C1N=C(N)c2ccccc21`, the AC50 was 173 µM (active).
`CCCCOC(=O)C(C)OC(=O)CCC` (centres undefined) was tested, and the outcome was “inactive”.
With `c1coc(CNc2ncnc3nc[nH]c23)c1` the outcome was “inactive”.
With `CC/C=C\CCOC(C)OCC` (centres undefined) the outcome was “inactive”.
In the case of `CCOC(=O)COC(=O)c1ccccc1C(=O)OCC`, the outcome is reported as “inactive”.
`Nc1ccc(O)c(N)c1` was tested, and the outcome was “inactive”.
`CCCCCCCCCOS(=O)(=O)O` was tested, and the outcome was “inactive”.
For `CCCCC/C=C\C=C\C(=O)OCC`, the outcome was “inactive”.
With `CC(C)(C)C1CCC(O)CC1` (centres undefined) the outcome was “inactive”.
In the case of `CCCCCCCCOS(=O)(=O)O`, the outcome is reported as “inactive”.
With `c1ccc(Cc2ccccc2)cc1` the outcome was “inactive”.
For `CCCCOCC(C)OCC(C)O` (centres undefined), the outcome was “inactive”.
With `CC1=C(C=O)C(C)(C)CCC1` the outcome was “inactive”.
In the case of `CCCOC(=O)CC`, the outcome is reported as “inactive”.
`CC(C)N1C(=O)c2ccccc2C1=O` was tested, and the outcome was “inactive”.
With `C1COCO1` the outcome was “inactive”.
For `O=C1CCCCCCCCCCCC(=O)OCCO1`, the AC50 was 54.3 µM (active).
With `COc1ccc(OC)cc1` the outcome was “inactive”.
In the case of `CCO[Si](CCC#N)(OCC)OCC`, the outcome is reported as “inactive”.
`CCCCCCC(C)O` (centres undefined) was tested, and the outcome was “inactive”.
For `C=C(C)CCCC(C)CCO` (centres undefined), the outcome was “inactive”.
`c1ccc2scnc2c1` was tested, and the outcome was “inactive”.
With `C=C(C)C(=O)OCCC(C)OC(=O)C(=C)C` (centres undefined) the outcome was “inactive”.
With `C=C(C)C(=O)OCCOCCOC(=O)C(=C)C` the outcome was “inactive”.
For `CC1COC(=O)O1` (centres undefined), the outcome was “inactive”.

These molecules were tested against Peroxisome proliferator-activated receptor gamma (Homo sapiens) (UniProt P37231) (assay: ATG_PPARg_TRANS: Attagene TRANS-FACTORIAL HepG2 Assay for human Peroxisome Proliferator-activated Receptor-gamma (PPARg) (AID 2283007)).
Sequence of Peroxisome proliferator-activated receptor gamma (Homo sapiens) (P37231 whole entry, looked up, the tested form may be a part): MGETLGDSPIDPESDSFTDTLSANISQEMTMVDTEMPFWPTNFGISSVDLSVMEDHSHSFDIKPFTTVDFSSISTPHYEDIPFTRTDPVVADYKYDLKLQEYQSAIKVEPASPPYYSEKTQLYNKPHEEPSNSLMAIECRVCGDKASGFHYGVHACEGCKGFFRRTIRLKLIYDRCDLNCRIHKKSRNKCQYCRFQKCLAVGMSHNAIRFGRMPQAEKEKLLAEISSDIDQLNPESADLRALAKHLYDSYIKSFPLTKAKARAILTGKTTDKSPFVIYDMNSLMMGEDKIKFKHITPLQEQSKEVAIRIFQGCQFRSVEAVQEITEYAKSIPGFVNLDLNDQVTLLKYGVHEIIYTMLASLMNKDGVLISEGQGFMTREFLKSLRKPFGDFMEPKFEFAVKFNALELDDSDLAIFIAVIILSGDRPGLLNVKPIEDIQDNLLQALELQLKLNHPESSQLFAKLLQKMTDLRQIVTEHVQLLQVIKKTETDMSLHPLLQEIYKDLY
How it was run: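 Endpoint reflects upward reporter mRNA change versus DMSO controls. Setup: transiently transfected HepG2, GAL4-UAS reporters driven by chimeric NR-Gal4, 24 h incubation, RT-PCR with capillary electrophoresis read-out.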
`N#CCCNCCC#N` was tested, and the outcome was “inactive”.
In the case of `C=CC(O)CCCCC` (centres undefined), the outcome is reported as “inactive”.
For `COc1cc(OC)c2ccc(=O)oc2c1`, the outcome was “inactive”.
For `O=C(O)c1cc2ccccc2cc1O`, the AC50 was 36.1 µM (active).
For `CCCCCCCCCO`, the outcome was “inactive”.
In the case of `C=CC(C)(CCC=C(C)C)OC(=O)CC` (centres undefined), the outcome is reported as “inactive”.
With `COc1ccc(C(C)=O)cc1` the outcome was “inactive”.
For `CCc1cccc(O)c1`, the outcome was “inactive”.
For `N=C1N=C(N)c2ccccc21`, the outcome was “inactive”.
For `CCCCOC(=O)C(C)OC(=O)CCC` (centres undefined), the outcome was “inactive”.
`c1coc(CNc2ncnc3nc[nH]c23)c1` was tested, and the outcome was “inactive”.
`CC/C=C\CCOC(C)OCC` (centres undefined) was tested, and the outcome was “inactive”.
In the case of `CCOC(=O)COC(=O)c1ccccc1C(=O)OCC`, the outcome is reported as “inactive”.
With `Nc1ccc(O)c(N)c1` the outcome was “inactive”.
In the case of `CCCCCCCCCOS(=O)(=O)O`, the AC50 is reported as 30.6 µM (active).
`CCCCC/C=C\C=C\C(=O)OCC` was tested, and the AC50 was 28.5 µM (active).
`CC(C)(C)C1CCC(O)CC1` (centres undefined) was tested, and the outcome was “inactive”.
`CCCCCCCCOS(=O)(=O)O` was tested, and the AC50 was 47.6 µM (active).
`c1ccc(Cc2ccccc2)cc1` was tested, and the outcome was “inactive”.
With `CCCCOCC(C)OCC(C)O` (centres undefined) the outcome was “inactive”.
`CC1=C(C=O)C(C)(C)CCC1` was tested, and the outcome was “inactive”.
`CCCOC(=O)CC` was tested, and the outcome was “inactive”.
With `CC(C)N1C(=O)c2ccccc2C1=O` the outcome was “inactive”.
In the case of `C1COCO1`, the outcome is reported as “inactive”.
For `O=C1CCCCCCCCCCCC(=O)OCCO1`, the outcome was “inactive”.
For `COc1ccc(OC)cc1`, the outcome was “inactive”.
`CCO[Si](CCC#N)(OCC)OCC` was tested, and the outcome was “inactive”.
`CCCCCCC(C)O` (centres undefined) was tested, and the outcome was “inactive”.
In the case of `C=C(C)CCCC(C)CCO` (centres undefined), the AC50 is reported as 41.9 µM (active).
With `c1ccc2scnc2c1` the outcome was “inactive”.
In the case of `C=C(C)C(=O)OCCC(C)OC(=O)C(=C)C` (centres undefined), the AC50 is reported as 47 µM (active).
`C=C(C)C(=O)OCCOCCOC(=O)C(=C)C` was tested, and the outcome was “inactive”.
In the case of `CC1COC(=O)O1` (centres undefined), the outcome is reported as “inactive”.

Each molecule was assayed against Nuclear receptor subfamily 1 group I member 2 (Homo sapiens) (UniProt O75469) (assay: ATG_PXR_TRANS: Attagene TRANS-FACTORIAL HepG2 Assay for human Pregnane X Receptor (PXR) (AID 2283008)).
Sequence of Nuclear receptor subfamily 1 group I member 2 (Homo sapiens) (O75469 whole entry, looked up, the tested form may be a part): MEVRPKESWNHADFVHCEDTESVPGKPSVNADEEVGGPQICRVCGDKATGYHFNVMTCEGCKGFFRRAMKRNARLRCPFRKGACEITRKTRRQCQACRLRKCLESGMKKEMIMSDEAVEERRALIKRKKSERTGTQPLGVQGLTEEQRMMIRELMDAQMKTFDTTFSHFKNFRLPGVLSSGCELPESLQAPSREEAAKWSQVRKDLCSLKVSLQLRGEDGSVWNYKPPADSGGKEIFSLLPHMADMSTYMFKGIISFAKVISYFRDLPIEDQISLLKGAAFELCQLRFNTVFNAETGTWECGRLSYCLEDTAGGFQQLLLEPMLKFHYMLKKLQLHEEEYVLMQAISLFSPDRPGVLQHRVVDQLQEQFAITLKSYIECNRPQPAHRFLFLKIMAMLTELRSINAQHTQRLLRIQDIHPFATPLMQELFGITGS
How it was run: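 Transient HepG2 transfectants carrying multiplexed reporter transcription units; PXR activity read through a Gal4 chimera. 24 h exposure. RT-PCR/CE fluorescence; upward curve fit referenced to DMSO.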
In the case of `N#CCCNCCC#N`, the outcome is reported as “inactive”.
With `C=CC(O)CCCCC` (centres undefined) the outcome was “inactive”.
`COc1cc(OC)c2ccc(=O)oc2c1` was tested, and the outcome was “inactive”.
For `O=C(O)c1cc2ccccc2cc1O`, the outcome was “inactive”.
With `CCCCCCCCCO` the outcome was “inactive”.
`O=C(C=Cc1ccccc1)OCCCc1ccccc1` was tested, and the AC50 was 22.5 µM (active).
With `C=CC(C)(CCC=C(C)C)OC(=O)CC` (centres undefined) the outcome was “inactive”.
`COc1ccc(C(C)=O)cc1` was tested, and the outcome was “inactive”.
`CCc1cccc(O)c1` was tested, and the outcome was “inactive”.
`N=C1N=C(N)c2ccccc21` was tested, and the AC50 was 47.5 µM (active).
For `CCCCOC(=O)C(C)OC(=O)CCC` (centres undefined), the outcome was “inactive”.
With `CC/C=C\CCOC(C)OCC` (centres undefined) the outcome was “inactive”.
With `Nc1ccc(O)c(N)c1` the outcome was “inactive”.
In the case of `CCCCCCCCCOS(=O)(=O)O`, the outcome is reported as “inactive”.
`CCCCC/C=C\C=C\C(=O)OCC` was tested, and the AC50 was 5.19 µM (active).
For `CC(C)(C)C1CCC(O)CC1` (centres undefined), the outcome was “inactive”.
For `c1ccc(Cc2ccccc2)cc1`, the outcome was “inactive”.
For `CCCCOCC(C)OCC(C)O` (centres undefined), the outcome was “inactive”.
For `CC1=C(C=O)C(C)(C)CCC1`, the AC50 was 2.61 µM (active).
In the case of `CC(C)N1C(=O)c2ccccc2C1=O`, the outcome is reported as “inactive”.
In the case of `O=C1CCCCCCCCCCCC(=O)OCCO1`, the outcome is reported as “inactive”.
With `CCO[Si](CCC#N)(OCC)OCC` the outcome was “inactive”.
For `CCCCCCC(C)O` (centres undefined), the outcome was “inactive”.
`C=C(C)CCCC(C)CCO` (centres undefined) was tested, and the AC50 was 9.99 µM (active).
With `c1ccc2scnc2c1` the outcome was “inactive”.
For `C=C(C)C(=O)OCCC(C)OC(=O)C(=C)C` (centres undefined), the outcome was “inactive”.
With `C=C(C)C(=O)OCCOCCOC(=O)C(=C)C` the outcome was “inactive”.
